Assay results from article PMC7862700, “An all-to-all approach to the identification of sequence-specific readers for epigenetic DNA modifications on cytosine”.

How the values were obtained:
Experiment in all cases: DAPPL (digital affinity profiling via proximity ligation, sequencing); 10 mM Tris-HCl pH 7.5, 50 mM NaCl, 1 mM DTT, 4% glycerol, room temperature, 30 min; GST-TFs on glutathione beads, 16-mer random dsDNA library, 0.1% formaldehyde crosslink after washing; high values mean tight binding
[1] = target: T1, FEV (Homo sapiens, UniProt Q99581 1-238); settings: protein: recombinant; tags: N-terminal GST; dsDNA, one strand shown
T1 sequence: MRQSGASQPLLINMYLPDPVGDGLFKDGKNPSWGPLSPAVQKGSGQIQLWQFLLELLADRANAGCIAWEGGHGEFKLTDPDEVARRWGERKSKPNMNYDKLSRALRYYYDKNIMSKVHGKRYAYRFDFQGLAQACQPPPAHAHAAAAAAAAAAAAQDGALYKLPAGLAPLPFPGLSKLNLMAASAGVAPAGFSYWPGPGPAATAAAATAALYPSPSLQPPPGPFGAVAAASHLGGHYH
Procedure, shortened: (§1)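 Pools were built from human transcription factors expressed in yeast as GST fusions, captured on glutathione beads and DNA-barcoded, along with a tag-only sample. Incubation with 200 nmole of a 16-mer random double-stranded DNA library lasted 30 min at room temperature in Tris/NaCl/DTT/glycerol buffer, and was followed by washing, 0.1% formaldehyde crosslinking, proximity ligation, PCR amplification and Illumina NextSeq500 sequencing. Binding signal is the quotient of each hexamer's read frequency for a factor and its frequency for the tag-only sample.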

[2] = target: ETV5 (Homo sapiens, UniProt P41161 1-510); settings: protein: recombinant; tags: N-terminal GST; dsDNA, one strand shown
Procedure, shortened: as §1

[3] = target: HSF1 (Homo sapiens, UniProt Q00613 1-529); settings: protein: recombinant; tags: N-terminal GST; chain copies: 3; dsDNA, one strand shown
Procedure, shortened: as §1

[4] = target: T2, SPIC (Homo sapiens, UniProt Q8N5J4 1-248); settings: protein: recombinant; tags: N-terminal GST; dsDNA, one strand shown
T2 sequence: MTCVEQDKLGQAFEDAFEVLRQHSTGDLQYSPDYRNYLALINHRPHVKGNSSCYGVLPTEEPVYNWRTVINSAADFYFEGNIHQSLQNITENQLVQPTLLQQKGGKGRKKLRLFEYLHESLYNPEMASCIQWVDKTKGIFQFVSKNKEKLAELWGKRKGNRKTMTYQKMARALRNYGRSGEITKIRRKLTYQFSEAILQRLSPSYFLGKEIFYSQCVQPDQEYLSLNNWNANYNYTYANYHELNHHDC
Procedure, shortened: as §1

[5] = target: ELF4 (Homo sapiens, UniProt Q99607 1-663); settings: protein: recombinant; tags: N-terminal GST; dsDNA, one strand shown
Procedure, shortened: as §1

[6] = target: T3, ELK4 (Homo sapiens, UniProt P28324-2 1-405); settings: protein: recombinant; tags: N-terminal GST; dsDNA, one strand shown
T3 sequence: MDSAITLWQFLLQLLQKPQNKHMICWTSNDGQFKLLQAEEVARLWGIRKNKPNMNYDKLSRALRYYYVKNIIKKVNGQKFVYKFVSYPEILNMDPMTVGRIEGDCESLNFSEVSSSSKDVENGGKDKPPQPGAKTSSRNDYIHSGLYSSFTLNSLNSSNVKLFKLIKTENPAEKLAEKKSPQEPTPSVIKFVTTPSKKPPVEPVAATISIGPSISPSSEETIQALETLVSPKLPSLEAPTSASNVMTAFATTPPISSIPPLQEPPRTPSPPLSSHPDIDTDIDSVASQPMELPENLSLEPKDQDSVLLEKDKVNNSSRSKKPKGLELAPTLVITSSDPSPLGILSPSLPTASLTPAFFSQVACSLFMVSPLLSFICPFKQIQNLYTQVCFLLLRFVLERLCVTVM
Procedure, shortened: as §1

[7] = target: T4, ETV2 (Homo sapiens, UniProt O00321 1-342); settings: protein: recombinant; tags: N-terminal GST; dsDNA, one strand shown
T4 sequence: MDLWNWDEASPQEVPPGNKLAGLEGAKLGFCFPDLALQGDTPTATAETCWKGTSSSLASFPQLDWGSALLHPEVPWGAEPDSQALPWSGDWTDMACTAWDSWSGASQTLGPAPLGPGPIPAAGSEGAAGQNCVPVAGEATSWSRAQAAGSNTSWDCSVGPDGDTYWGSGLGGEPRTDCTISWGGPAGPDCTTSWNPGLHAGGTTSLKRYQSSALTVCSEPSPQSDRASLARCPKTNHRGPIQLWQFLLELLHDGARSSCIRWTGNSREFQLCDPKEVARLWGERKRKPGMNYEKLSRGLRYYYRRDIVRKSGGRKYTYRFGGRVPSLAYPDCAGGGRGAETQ
Procedure, shortened: as §1

[8] = target: T5, ELF3 (Homo sapiens, UniProt P78545 1-371); settings: protein: recombinant; tags: N-terminal GST; dsDNA, one strand shown
T5 sequence: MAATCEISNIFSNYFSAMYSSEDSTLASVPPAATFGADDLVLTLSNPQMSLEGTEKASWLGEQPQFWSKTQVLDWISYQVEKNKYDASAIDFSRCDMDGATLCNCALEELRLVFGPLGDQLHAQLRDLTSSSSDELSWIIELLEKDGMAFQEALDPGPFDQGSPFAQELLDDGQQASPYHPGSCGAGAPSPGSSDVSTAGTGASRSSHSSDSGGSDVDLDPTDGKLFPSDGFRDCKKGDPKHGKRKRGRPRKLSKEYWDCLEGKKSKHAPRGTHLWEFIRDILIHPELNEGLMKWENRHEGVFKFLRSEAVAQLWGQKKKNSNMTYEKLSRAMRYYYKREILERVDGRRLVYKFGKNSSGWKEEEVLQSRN
Procedure, shortened: as §1

[9] = target: CRX (Homo sapiens, UniProt O43186 1-299); settings: protein: recombinant; tags: N-terminal GST; dsDNA, one strand shown
Procedure, shortened: as §1

[10] = target: ETV1 (Homo sapiens, UniProt P50549 1-477); settings: protein: recombinant; tags: N-terminal GST; dsDNA, one strand shown
Procedure, shortened: as §1

[11] = target: T6, ERF (Homo sapiens, UniProt P50548 1-548); settings: protein: recombinant; tags: N-terminal GST; dsDNA, one strand shown
T6 sequence: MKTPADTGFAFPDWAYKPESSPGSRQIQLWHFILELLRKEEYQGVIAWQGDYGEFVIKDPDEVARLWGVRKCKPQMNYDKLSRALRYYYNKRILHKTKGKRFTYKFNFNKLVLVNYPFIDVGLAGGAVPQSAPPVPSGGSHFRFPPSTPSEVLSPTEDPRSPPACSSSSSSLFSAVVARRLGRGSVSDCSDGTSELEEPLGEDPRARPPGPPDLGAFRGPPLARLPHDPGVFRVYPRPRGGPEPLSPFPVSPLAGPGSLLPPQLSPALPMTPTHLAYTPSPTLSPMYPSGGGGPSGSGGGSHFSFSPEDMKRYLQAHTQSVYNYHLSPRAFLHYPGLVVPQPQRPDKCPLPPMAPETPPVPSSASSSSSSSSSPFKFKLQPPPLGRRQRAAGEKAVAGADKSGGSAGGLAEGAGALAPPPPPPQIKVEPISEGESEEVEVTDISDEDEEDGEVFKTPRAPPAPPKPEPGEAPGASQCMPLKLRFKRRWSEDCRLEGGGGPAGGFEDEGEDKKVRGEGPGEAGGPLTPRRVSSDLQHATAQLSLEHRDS
Procedure, shortened: as §1

[12] = target: T7, ETV3L (Homo sapiens, UniProt Q6ZN32 1-361); settings: protein: recombinant; tags: N-terminal GST; dsDNA, one strand shown
T7 sequence: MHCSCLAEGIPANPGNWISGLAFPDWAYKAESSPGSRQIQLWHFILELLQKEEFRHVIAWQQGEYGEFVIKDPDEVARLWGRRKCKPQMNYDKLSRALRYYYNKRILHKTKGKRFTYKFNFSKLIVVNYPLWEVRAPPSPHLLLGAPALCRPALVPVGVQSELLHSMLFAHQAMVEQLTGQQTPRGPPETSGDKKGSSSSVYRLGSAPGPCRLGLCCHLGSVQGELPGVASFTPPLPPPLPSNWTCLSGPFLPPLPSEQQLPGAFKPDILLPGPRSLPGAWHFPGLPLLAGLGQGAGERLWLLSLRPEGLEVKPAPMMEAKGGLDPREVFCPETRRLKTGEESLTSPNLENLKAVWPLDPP
Procedure, shortened: as §1

[13] = target: T8, ETS2 (Homo sapiens, UniProt P15036 1-469); settings: protein: recombinant; tags: N-terminal GST; dsDNA, one strand shown
T8 sequence: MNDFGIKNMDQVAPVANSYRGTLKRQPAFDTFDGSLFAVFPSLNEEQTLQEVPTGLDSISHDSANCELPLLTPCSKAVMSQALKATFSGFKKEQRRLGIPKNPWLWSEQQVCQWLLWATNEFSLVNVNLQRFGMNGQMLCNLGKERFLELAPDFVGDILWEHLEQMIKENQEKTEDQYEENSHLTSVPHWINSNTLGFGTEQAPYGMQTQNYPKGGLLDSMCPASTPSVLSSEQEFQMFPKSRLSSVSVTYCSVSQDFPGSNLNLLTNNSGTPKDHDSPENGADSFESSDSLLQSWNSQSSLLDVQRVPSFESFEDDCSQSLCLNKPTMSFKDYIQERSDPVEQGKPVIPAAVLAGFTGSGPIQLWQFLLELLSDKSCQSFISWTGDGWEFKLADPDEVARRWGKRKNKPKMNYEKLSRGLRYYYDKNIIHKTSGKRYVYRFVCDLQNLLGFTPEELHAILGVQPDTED
Procedure, shortened: as §1

[14] = target: T9, SPDEF (Homo sapiens, UniProt O95238 1-335); settings: protein: recombinant; tags: N-terminal GST; dsDNA, one strand shown
T9 sequence: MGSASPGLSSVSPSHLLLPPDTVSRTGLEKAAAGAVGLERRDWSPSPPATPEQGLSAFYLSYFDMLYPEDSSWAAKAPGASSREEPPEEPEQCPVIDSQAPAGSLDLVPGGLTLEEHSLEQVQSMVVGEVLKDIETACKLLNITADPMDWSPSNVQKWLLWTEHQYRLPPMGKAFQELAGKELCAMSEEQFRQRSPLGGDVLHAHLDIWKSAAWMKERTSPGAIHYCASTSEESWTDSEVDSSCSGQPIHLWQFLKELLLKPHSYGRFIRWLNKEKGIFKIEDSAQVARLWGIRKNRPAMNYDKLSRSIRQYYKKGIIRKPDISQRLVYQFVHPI
Procedure, shortened: as §1

[15] = target: T10, ETV7 (Homo sapiens, UniProt Q9Y603 1-341); settings: protein: recombinant; tags: N-terminal GST; dsDNA, one strand shown
T10 sequence: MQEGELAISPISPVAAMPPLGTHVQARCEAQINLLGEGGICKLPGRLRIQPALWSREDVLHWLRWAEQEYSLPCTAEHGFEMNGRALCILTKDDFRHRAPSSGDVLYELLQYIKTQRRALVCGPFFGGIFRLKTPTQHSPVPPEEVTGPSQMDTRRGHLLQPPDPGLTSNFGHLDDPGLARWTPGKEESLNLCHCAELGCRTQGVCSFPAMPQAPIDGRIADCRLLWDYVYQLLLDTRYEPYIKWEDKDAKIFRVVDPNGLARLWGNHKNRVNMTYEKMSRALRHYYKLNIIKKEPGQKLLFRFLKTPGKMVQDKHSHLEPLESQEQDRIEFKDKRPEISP
Procedure, shortened: as §1

[16] = target: T11, ELF5 (Homo sapiens, UniProt Q9UKW6-2 1-255); settings: protein: recombinant; tags: N-terminal GST; dsDNA, one strand shown
T11 sequence: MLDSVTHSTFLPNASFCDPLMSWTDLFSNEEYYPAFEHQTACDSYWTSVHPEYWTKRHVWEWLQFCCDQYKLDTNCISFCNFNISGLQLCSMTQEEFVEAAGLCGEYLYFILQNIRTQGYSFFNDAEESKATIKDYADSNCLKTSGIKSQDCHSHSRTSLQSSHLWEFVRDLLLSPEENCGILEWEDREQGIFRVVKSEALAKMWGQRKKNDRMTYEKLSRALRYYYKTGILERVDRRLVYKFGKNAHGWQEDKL
Procedure, shortened: as §1

[17] = target: T12, ETV3 (Homo sapiens, UniProt P41162-2 1-143); settings: protein: recombinant; tags: N-terminal GST; dsDNA, one strand shown
T12 sequence: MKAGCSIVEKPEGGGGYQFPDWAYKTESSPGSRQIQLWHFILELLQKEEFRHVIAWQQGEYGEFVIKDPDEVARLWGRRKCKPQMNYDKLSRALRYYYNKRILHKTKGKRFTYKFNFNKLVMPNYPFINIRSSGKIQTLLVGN
Procedure, shortened: as §1

[18] = target: ETV6 (Homo sapiens, UniProt P41212 1-452); settings: protein: recombinant; tags: N-terminal GST; dsDNA, one strand shown
Procedure, shortened: as §1

Chain of ELF4 (Q99607 whole entry): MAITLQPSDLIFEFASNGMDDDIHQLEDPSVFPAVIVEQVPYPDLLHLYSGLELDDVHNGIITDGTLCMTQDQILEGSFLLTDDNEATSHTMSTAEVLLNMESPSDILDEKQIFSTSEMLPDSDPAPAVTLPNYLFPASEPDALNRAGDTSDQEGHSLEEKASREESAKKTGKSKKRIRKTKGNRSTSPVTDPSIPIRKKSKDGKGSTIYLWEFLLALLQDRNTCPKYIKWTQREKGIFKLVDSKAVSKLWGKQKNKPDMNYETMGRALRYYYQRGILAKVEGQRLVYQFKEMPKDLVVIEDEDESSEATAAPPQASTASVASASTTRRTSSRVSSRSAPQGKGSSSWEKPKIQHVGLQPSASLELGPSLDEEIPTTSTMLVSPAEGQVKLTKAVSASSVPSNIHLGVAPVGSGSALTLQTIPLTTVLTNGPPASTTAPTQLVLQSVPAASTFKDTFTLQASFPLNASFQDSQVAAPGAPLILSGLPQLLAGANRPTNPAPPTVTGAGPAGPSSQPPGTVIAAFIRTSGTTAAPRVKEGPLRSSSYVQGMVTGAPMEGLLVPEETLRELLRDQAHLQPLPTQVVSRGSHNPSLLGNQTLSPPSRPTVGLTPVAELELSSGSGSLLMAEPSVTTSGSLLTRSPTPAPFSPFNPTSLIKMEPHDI
Chain of ETV1 (P50549 whole entry): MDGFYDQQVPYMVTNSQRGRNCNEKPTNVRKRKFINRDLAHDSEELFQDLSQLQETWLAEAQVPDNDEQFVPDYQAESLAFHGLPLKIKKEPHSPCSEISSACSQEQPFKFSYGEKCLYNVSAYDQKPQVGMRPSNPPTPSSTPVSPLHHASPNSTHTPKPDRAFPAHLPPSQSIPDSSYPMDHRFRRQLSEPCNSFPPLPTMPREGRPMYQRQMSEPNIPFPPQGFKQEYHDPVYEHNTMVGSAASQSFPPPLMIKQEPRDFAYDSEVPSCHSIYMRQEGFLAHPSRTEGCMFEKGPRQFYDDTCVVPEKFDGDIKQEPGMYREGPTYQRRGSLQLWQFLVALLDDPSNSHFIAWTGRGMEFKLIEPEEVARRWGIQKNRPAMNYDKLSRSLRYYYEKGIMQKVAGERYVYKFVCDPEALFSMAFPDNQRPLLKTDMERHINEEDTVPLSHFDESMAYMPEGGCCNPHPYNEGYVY
Chain of CRX (O43186 whole entry): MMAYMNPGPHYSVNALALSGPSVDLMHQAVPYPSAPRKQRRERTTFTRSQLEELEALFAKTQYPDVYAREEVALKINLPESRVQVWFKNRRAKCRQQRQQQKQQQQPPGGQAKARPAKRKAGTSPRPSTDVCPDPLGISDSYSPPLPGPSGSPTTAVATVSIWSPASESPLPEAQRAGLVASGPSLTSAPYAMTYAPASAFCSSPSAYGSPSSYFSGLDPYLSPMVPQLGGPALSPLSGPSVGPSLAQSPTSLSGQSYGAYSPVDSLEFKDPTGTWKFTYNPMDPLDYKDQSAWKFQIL
Chain of ETV6 (P41212 whole entry): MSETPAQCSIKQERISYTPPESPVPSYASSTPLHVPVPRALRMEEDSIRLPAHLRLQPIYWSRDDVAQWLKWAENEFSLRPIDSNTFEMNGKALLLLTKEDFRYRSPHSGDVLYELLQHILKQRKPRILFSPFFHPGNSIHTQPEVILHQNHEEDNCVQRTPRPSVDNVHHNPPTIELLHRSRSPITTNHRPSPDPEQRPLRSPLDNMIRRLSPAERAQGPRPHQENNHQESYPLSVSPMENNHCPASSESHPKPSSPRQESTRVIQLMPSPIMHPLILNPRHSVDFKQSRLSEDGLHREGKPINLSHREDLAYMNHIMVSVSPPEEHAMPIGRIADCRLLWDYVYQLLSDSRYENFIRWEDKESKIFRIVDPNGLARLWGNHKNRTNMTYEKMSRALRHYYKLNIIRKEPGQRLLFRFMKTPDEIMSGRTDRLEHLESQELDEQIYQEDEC
Chain of ETV5 (P41161 whole entry): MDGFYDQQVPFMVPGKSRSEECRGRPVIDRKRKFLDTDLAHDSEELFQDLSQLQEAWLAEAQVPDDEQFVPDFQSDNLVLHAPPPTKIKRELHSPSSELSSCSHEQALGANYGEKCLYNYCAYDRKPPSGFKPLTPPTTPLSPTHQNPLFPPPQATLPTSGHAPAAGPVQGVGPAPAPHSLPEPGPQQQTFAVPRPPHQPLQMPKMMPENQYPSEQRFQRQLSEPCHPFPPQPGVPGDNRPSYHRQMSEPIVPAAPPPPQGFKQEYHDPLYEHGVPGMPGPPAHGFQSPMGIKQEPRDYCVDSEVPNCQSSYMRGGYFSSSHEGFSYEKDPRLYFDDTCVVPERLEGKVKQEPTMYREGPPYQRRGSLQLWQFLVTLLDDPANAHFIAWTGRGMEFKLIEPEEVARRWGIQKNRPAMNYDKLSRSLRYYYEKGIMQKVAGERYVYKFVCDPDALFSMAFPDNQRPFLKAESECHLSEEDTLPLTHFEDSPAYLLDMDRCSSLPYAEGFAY
Chain of HSF1 (Q00613 whole entry): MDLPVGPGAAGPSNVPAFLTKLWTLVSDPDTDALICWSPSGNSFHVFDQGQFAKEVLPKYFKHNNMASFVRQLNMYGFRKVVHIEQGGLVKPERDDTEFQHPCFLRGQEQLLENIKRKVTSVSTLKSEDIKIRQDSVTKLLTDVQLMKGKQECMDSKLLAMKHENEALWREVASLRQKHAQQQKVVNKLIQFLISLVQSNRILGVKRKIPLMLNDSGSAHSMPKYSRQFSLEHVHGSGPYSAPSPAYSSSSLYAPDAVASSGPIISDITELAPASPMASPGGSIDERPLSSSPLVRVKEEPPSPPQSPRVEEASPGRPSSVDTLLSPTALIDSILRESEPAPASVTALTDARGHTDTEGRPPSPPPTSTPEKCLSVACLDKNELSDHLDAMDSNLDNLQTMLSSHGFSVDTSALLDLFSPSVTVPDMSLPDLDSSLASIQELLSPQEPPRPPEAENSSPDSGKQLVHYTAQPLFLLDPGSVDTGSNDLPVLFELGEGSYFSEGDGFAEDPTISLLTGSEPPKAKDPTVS

AATGAC
binding signal [1]: 1.47 fold enrichment (6-mer frequency, TF over GST control) | binding signal [2]: 1.35 fold enrichment (6-mer frequency, TF over GST control) | binding signal [3]: 1.22 fold enrichment (6-mer frequency, TF over GST control) | binding signal [4]: 1.36 fold enrichment (6-mer frequency, TF over GST control) | binding signal [5]: 1.37 fold enrichment (6-mer frequency, TF over GST control) | binding signal [6]: 1.35 fold enrichment (6-mer frequency, TF over GST control) | binding signal [7]: 1.4 fold enrichment (6-mer frequency, TF over GST control) | binding signal [8]: 1.49 fold enrichment (6-mer frequency, TF over GST control) | binding signal [9]: 1.16 fold enrichment (6-mer frequency, TF over GST control) | binding signal [10]: 1.4 fold enrichment (6-mer frequency, TF over GST control) | binding signal [11]: 1.35 fold enrichment (6-mer frequency, TF over GST control) | binding signal [12]: 1.43 fold enrichment (6-mer frequency, TF over GST control) | binding signal [13]: 1.45 fold enrichment (6-mer frequency, TF over GST control) | binding signal [14]: 1.37 fold enrichment (6-mer frequency, TF over GST control) | binding signal [15]: 1.29 fold enrichment (6-mer frequency, TF over GST control) | binding signal [16]: 1.36 fold enrichment (6-mer frequency, TF over GST control) | binding signal [17]: 1.35 fold enrichment (6-mer frequency, TF over GST control) | binding signal [18]: 1.49 fold enrichment (6-mer frequency, TF over GST control)
